The campaign covered roughly 43,000 compounds. About 830 (1.9%) were called active. Inconclusive results (about 30%) are left out. Many of the other results were omitted from the sample, so actives are more common in it than they were. Values without a mark were called inactive. How the source made its calls: active means clear falling dose curves in both reporters; inconclusive means both reporters move, but less clearly or upward; inactive means either reporter flat; the % is the NLuc reporter signal.
Test: Cell-based coincidence reporter assay to measure PMP22 gene transcription in S16 Pmp22-F2sN cells - Primary screen
Conditions: S16 Pmp22-F2sN Schwann cells (luciferase reporters placed in the Pmp22 gene), FLuc/NLuc coincidence luminescence, 24 h; series mostly up to 57.5 µM; activity change, negative = inhibition: at the top concentration
Description: Assay Provider: Jim Inglese Ph.D. National Center for Advancing Translational Science, National Institutes of Health, Rockville, MD CMT is a heterogeneous group of neurological disorders that affect approximately 1 in 2,500 people. In particular, the most common form of CMT, CMT1A is genetically linked to the duplication of the PMP22 gene which leads to Schwann cell overexpression, thus manifesting itself as a typical case of dose-sensitive diseases. To identify small molecule compounds that can mediate the expression of PMP22 we developed a phenotypic assay screening strategy by utilizing genome editing techniques to construct Schwann cell lines containing novel reporter technology to monitor the transcriptional or translational regulation of PMP22. For high sensitivity we use a bioluminescent reporter system embedded in the 3' UTR of the PMP22 gene (S16(c9) Pmp22-F2sN) to identify compounds that inhibit gene expression. […] We can further discriminate the effect of all transcriptionally active molecules on PMP22 translation or stability with an assay that incorporates a short NLuc peptide (HiBiT) at the C-terminus of expressed PMP22 (S16(f8) PMP22-HiBiT) allowing alpha complementation and luminescence detection of membrane-associated PMP22 protein. These assays were screened against the NCATS Sytravon Library Collection. Miniaturization of these assays to 1536-well plate format for quantitative high throughput screening (qHTS) yielded rich data sets immediately from the qHTS assay (S16(c9) Pmp22-F2sN), when compared with data from a cell viability assay (Cell TiterGlo) to identify compounds that decreased the output signals through cellular toxicity to streamline the selection process of actives for subsequent characterization using the HiBiT assay (S16(f8) PMP22-HiBiT).
Cell-based coincidence reporter assay to measure PMP22 gene transcription in S16 Pmp22-F2sN cells PROTOCOL TABLE (format as described by Inglese J, Shamu CE and Guy RK. 2007) SEQUENCE No. (e.g., 1, 2, 3, etc.); […] (e.g., Cells, Incubation, Reagent, etc.); VALUE and DESCRIPTION. 1. Cells. Add 500-1,000 cells in 4 uL in growth media (DMEM High Glucose, No Phenol Red media + 10% heat-inactivated FBS + 1% Pen/Strep supplemented media) per well into Greiner 1536-well white/solid bottom high base, TC-treated plates. 2. Compounds. Library compounds and controls added at 23nL per well, transferred by Pin Tool. 3. Incubation. Incubate plates at 37C, 5% CO2, 95% RH for 24 h. 4. Reagent. Add 3.5uL Nano-Glo Dual-Luciferase Reporter Assay System reagent 1: Lysis and FLuc reagent per well of Greiner 1536-well plates. 5. Incubation. Incubate plates at room temperature for 10 min., protect from light. 6. Detector. FLuc luminescence measured using CCD-based camera (Viewlux). 7. Reagent. Add 3.5uL Nano-Glo Dual-Luciferase Reporter Assay System reagent 2: Stop&Glo reagent per well of Greiner 1536-well plates. 8. Incubation. Incubate plates at room temperature for 10 min., protect from light. 9. Detector. NLuc luminescence measured using CCD-based camera (Viewlux). NOTES (numbers refer to Sequence numbers above; values are from representative experiments) 6. Luminescence Read #1 (FLuc): Clear filter; Exposure = 10 sec, Gain = High, Speed = Slow, Binning = 2X 9. Luminescence Read #2 (NLuc): Clear filter; Exposure = 1 sec, Gain = High, Speed = Slow, Binning = 2X REFERENCES: 1. Inglese J, Shamu CE and Guy RK, Reporting data from high throughput screening of small molecule libraries, Nature Chemical Biology, 2007, 3(8): 438-441. doi.org/10.1038/nchembio0807-438 2. Yasgar A, Shinn P, Jadhav A, Auld DS, Michael S, Zheng W, Austin CP, Inglese J and Simeonov A, Compound Management for Quantitative High-Throughput Screening. J. Assoc. Lab. Auto., 2008, 13: 79-89. doi: 10.1016/j.jala.2007.12.004
On the % scale 0 is the no-effect control and ±100 the full control effect; potency means the concentration at half of the fitted maximal effect.

Row | SMILES | Potency | activity change, negative = inhibition [%]
1 | COc1cc(C(=O)NCCc2csc3nc(-c4ccccc4C)nn23)cc(OC)c1OC |  | 44.6
2 | CCC1CCCCN1CCCNC(=O)c1cc2c(Cl)nc3ccccc3c2s1 (configuration not stated) | 17.8 µM (active) | 
3 | CCn1c(=O)c2cc(C(=O)NCCc3ccc(Cl)cc3)sc2c2ccccc21 |  | -26.8
4 | Cc1noc(/C=C/N(C)C)c1S(=O)(=O)N1CCCC(C(=O)Nc2cccc(F)c2)C1 (configuration not stated) |  | -12.4
5 | COc1ccc(N2CCN(C(=O)c3c(C)oc4nc(C)nc(N5CCCC5)c34)CC2)cc1 |  | -27.4
6 | CCOc1ccc(CNCc2c(C(=O)O)c(C)n(Cc3cccc(OC)c3)c2C)cc1OC |  | -23.9
7 | Cc1cc(C)c(NC(=O)CSc2nc3ccncc3[nH]2)c(C)c1 |  | -45.4
8 | Cc1ccc(F)cc1NC(=O)CCSc1nc(-c2ccco2)cc(C(F)(F)F)n1 |  | 9.36
9 | O=C(Cn1nc(Cc2cccnc2)c2ccccc2c1=O)N1CCN(c2ccccc2F)CC1 |  | -3.71
10 | COc1cc2c(cc1OC)C(COc1ccc(F)cc1)N(C(=O)c1ccccc1F)CC2 (configuration not stated) |  | 0.344
11 | Cc1c(Cl)cccc1NC(=O)Cn1cc(C(=O)c2cccs2)c2ccccc21 | 8.91 µM (active) | 
12 | COc1ccc(-c2cc(C(=O)NCc3cc(OC)c(OC)c(OC)c3)[nH]n2)cc1 |  | -8.61
13 | O=C(C1COc2ccccc2O1)N(Cc1cccnc1)c1nc2c(F)cc(F)cc2s1 (configuration not stated) |  | -8.93
14 | COc1ccc(NS(=O)(=O)c2cc3c(cc2C)N(C(C)=O)CCO3)cc1 |  | -6.59
15 | O=C(CCS(=O)(=O)c1ccccc1)N(Cc1cccnc1)c1nc2c(F)cccc2s1 | 10.6 µM (active) | 
16 | Cc1cc(F)ccc1NS(=O)(=O)c1ccc(-n2cccn2)cc1 | 15 µM (active) | 
17 | COc1cccc(C(=O)NC2(C(F)(F)F)C(=O)Nc3c2c(=O)[nH]c(=O)n3-c2ccc(C)cc2)c1 (configuration not stated) |  | -20.3
18 | Cc1ccc(-c2onc(C)c2C)cc1S(=O)(=O)Nc1ccccn1 |  | 1.02
19 | CCOC(=O)c1c(C)[nH]c(CCC(=O)NCCCN2CCN(c3cc(C)ccc3C)CC2)c1C | 12.1 µM (active) | 
20 | CCOc1ccc(N(Cc2ccccc2)C(=O)c2nc(S(C)(=O)=O)ncc2Cl)cc1 | 1.5 µM (active) | 
21 | CCOc1ccc(N(CC)C(=O)C2CCN(S(=O)(=O)c3cccc4nonc34)CC2)cc1 |  | -35.2
22 | CCN(CC)C(=O)CSc1nc2ccsc2c(=O)n1Cc1ccccc1Cl |  | -22.1
23 | Cc1nnc(C)n1-c1ccc(C(=O)Nc2cccc(Br)c2)cc1 |  | 23.7
24 | Cc1ccc(NC(=O)CN2c3ccccc3S(=O)(=O)c3ccccc32)cc1F |  | 6.49

Row | SMILES | Potency | activity change, negative = inhibition [%]
25 | COc1ccccc1-c1noc(-c2ccc(NCc3ccccc3)c([N+](=O)[O-])c2)n1 |  | -5.34
26 | Cc1ccc(CNC(=O)c2c(O)nc3c(C)cccn3c2=O)cc1 |  | 25.4
27 | CCC(=O)N1CCc2cc(Br)cc(S(=O)(=O)CCC(=O)N3CCN(c4ccc(F)cc4)CC3)c21 |  | -7.19
28 | CCOc1ccccc1NC(=O)Cn1nnc(C(=O)Nc2ccc(C)c(C)c2)c1N |  | -12.8
29 | COc1ccc(N2CCN(Cc3nc4c(c(=O)[nH]c(=O)n4C)n3Cc3ccc(Cl)cc3)CC2)cc1 |  | -16.2
30 | Cc1cc(F)ccc1NC1(c2ccccc2)C(=O)c2ccccc2C1=O |  | -17.3
31 | CCS(=O)(=O)c1nc(S(=O)(=O)c2ccc(C)cc2)c(NCc2ccc(Cl)cc2)s1 |  | -7.32
32 | CCOC(=O)c1cccc(NC(=O)c2cc(CN3CCCC3)on2)c1 |  | 4.87
33 | COc1cc(NC(=O)NCC2CCN(Cc3ccc(C)cc3)CC2)cc(OC)c1OC |  | -8.67
34 | CCc1ccccc1NC(=O)Cc1cn(C)c2ccccc12 |  | -23.8
35 | COc1ccccc1Nc1c2c(nc3ccc(NC(=O)/C=C/c4cc(OC)c(OC)c(OC)c4)cc13)CCCC2 | 6.04 µM (active) | 
36 | COc1cc(NC(=O)c2nc3ccccc3nc2C)cc(OC)c1OC |  | -18.9
37 | CC1=C(C(=O)OCc2ccc(C)cc2)C(c2ccccc2Cl)CC(=O)N1 (configuration not stated) |  | 14
38 | O=C(Nc1ccc(F)cc1F)c1cnn(-c2ccc(F)cc2)c1-n1cccc1 |  | 1.78
39 | Cc1ccc(NC(=O)c2nc(S(=O)(=O)Cc3cccc(C)c3)ncc2Cl)cc1 | 4.22 µM (active) | 
40 | Cc1ccc(C)c(N2CCN(C(=O)Cc3c(C(=O)O)c(C)cn3C)CC2)c1 |  | 0.691
41 | O=C(CC1Oc2ccccc2NC1=O)NCc1ccc(F)cc1 (configuration not stated) |  | -7.34
42 | CCc1ccc(NC(=O)CN2CCSc3ccc(S(=O)(=O)N4CCCC4)cc32)cc1 | 17 µM (active) | 
43 | CCOC(=O)c1cc(OC(=O)c2ccccc2Cl)n(-c2ccccc2)n1 |  | -11.1
44 | O=C(CN1C(=O)CCn2nc(-c3ccccc3)cc21)NCc1ccccc1 |  | -8.68
45 | COc1ccc(N2CC(C(=O)NCCS(=O)(=O)N3CCN(c4ccccc4)CC3)CC2=O)cc1 (configuration not stated) |  | 5.34
46 | Cc1ccc(C)c(N2CCN(Cc3nnc(-c4ccccc4)o3)CC2)c1 |  | -22.9
47 | Cc1nnc(N2CCCC(C(=O)NCCN(C)C)C2)c2nn(-c3ccccc3)c(C)c12 (configuration not stated) |  | -57.6

— PubChem BioAssay AID1508649 (National Center for Advancing Translational Sciences (NCATS), 2021)
